Dicer inh: blocks human Dicer maturation of pre-miR-21; Q9UPY3; cat-ELCCA pre-miR-21 Dicer processing, chemiluminescence; active compounds read high; z-score at 25 µM; 47,000 tested, 6% active; in the data active = z-score above about 3, passing the limit was not always enough;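 note: higher signal means more uncleaved substrate so more Dicer inhibition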
Target sequence (Q9UPY3 whole entry, looked up): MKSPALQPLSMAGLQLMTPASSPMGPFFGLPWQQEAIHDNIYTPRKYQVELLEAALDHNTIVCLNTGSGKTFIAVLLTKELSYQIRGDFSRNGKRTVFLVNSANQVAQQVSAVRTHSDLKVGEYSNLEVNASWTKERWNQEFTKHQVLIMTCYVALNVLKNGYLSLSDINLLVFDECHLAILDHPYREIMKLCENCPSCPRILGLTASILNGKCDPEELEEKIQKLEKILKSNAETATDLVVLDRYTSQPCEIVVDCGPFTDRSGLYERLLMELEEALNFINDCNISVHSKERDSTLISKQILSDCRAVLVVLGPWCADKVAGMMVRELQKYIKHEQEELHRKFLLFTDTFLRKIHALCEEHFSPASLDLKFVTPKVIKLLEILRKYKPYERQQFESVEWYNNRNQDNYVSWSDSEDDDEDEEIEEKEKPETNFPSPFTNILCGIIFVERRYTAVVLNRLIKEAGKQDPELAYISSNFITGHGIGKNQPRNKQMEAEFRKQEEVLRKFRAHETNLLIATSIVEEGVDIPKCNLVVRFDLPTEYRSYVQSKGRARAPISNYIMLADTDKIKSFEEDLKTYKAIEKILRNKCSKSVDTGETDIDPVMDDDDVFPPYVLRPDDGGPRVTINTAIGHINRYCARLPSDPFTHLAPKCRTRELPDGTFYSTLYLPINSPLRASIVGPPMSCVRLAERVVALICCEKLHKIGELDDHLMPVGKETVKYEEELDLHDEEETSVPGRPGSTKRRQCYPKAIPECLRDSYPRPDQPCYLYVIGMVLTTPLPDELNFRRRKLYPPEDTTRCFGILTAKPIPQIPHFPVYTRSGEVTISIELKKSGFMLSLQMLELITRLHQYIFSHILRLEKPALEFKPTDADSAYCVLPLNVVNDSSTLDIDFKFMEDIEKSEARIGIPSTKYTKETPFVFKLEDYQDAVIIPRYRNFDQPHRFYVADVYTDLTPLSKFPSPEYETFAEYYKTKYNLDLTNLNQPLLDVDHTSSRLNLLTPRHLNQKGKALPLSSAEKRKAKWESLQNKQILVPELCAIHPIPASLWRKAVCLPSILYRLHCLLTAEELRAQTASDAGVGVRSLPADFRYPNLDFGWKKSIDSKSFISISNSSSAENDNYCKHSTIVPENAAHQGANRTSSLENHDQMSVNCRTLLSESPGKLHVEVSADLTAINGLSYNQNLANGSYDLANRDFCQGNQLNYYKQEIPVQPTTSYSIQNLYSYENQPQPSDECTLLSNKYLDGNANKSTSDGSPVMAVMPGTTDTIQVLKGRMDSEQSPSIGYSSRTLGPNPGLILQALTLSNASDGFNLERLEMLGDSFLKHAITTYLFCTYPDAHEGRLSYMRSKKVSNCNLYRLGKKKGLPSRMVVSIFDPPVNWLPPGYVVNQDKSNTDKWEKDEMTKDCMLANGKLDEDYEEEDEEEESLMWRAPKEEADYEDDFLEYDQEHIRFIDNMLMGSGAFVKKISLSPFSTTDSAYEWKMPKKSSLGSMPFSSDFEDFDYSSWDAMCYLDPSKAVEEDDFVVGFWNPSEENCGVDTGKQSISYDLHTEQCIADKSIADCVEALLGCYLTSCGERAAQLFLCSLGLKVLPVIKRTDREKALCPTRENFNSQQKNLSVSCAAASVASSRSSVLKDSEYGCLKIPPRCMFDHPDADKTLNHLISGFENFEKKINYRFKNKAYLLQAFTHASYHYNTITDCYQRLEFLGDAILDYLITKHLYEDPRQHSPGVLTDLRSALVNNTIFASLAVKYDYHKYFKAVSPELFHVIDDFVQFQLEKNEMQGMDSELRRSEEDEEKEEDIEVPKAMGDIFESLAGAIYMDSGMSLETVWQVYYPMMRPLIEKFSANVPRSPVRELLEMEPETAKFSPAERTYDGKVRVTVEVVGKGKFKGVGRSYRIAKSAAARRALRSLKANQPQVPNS
Of the large screens only hits and unclear results are named; the others gave an inactive call. The full list was thinned out, with hits kept by preference.

Cn1c(=O)c2c(nc3n2CCN(CCc2ccccc2)C3)n(C)c1=O	none
Cc1ccc(C(=O)/C=C/Sc2nccc(C)n2)cc1	none
CC(C)(C)NC(=O)CSc1nnc2c(n1)-c1cccc3cccc-2c13	none
CCOC(=O)NNC(=S)Nc1cccc(C)c1	Dicer inh 3.8
O=C1CC(c2ccccc2)CC2=C1C(c1cccnc1)Nc1ccccc1N2 (stereo not drawn)	none
CCOC(=O)c1c(C)n(-c2ccccc2)c2ccc(OC(C)=O)cc12	none
CCOC(=O)C1=C(C)Nc2nnnn2C1c1cc(OC)ccc1OC (stereo not drawn)	none
CCCCCc1ccc(C(=O)CCC(=O)O)cc1	none
CCCS(=O)(=O)c1c(S(=O)(=O)CCC)c2ccccn2c1C(=O)c1ccc(F)cc1	Dicer inh 5
CC(=O)OCCNc1cc(Cl)c2noc3c2c1C(=O)c1ccccc1-3	Dicer inh 3.2
Cc1nc(-c2ccccn2)[nH]c(=O)c1Cl	none
CCOC(=O)c1sc(SC(C)CC)c(C#N)c1-c1ccc(Cl)cc1 (stereo not drawn)	none
COc1c(Br)cc(-c2noc(CSc3ccccc3)n2)cc1Br	none
O=C(CSc1nc2ccccc2nc1N1CCCC1)N1CCCC1	none
Cc1cc(Cl)ccc1NNC(N)=S	none
O=c1nc(-c2ccc(Cl)cc2)oc2ccccc12	none
COC(=O)c1c(NC(=O)Nc2cccc(Cl)c2)sc2c1CCCC2	Dicer inh 3.4
CCOC(=O)C1=C(C)NC2=C(C(=O)CCC2)C1c1ccc(OC)c(Br)c1 (stereo not drawn)	none
CCN(CC)CCNc1nc2c(c(=O)[nH]c(=O)n2C)n1Cc1ccc(Cl)cc1	none
CCOc1ccc(C2C(C(=O)OC(C)C)=C(C)NC3=C2C(=O)CC(c2ccccc2)C3)cc1OC (stereo not drawn)	none
CCCCc1c(C)nc(SC)[nH]c1=O	Dicer inh 5.31
Cc1cc(NS(=O)(=O)N(C)C)no1	none
CCCc1nc2ccccc2n1CC(O)COc1ccc(Cl)cc1 (stereo not drawn)	none
c1ccc(CNc2nc3ccccc3n2CCN2CCOCC2)nc1	Dicer inh 5.4
CCC(CO)NS(=O)(=O)c1cc(-c2nnc3c4ccccc4c(C)nn23)ccc1OC (stereo not drawn)	none
Fc1ccc(C2Nc3cccc4cccc(c34)N2)cc1	none
CCOC(=O)c1ccc(N2C(=O)CS(=O)(=O)CC2=O)cc1	none
Cc1ccc(C)c(COc2ccc(C)nc2NC(=O)c2ccc(F)cc2)c1	Dicer inh 3.8
Cc1ccsc1CNC(=O)Nc1ccc(OCc2ccccc2)cc1	none
O=C(CSC1=NCCS1)n1c2c(c3ccccc31)CCCC2	none
COc1ccc(NC(=O)c2ccc([N+](=O)[O-])o2)cc1Cl	Dicer inh 3.2
O=S(=O)(c1ccc(Cl)cc1)c1ccc(N=Cc2ccccc2O)cc1Cl	none
CCN(CC)CCNc1nc2c(c(=O)n(C)c(=O)n2C)n1Cc1ccc(Cl)c(Cl)c1	none
Cc1ccc(-c2nc(/N=C/N(C)C)sc2C)cc1Cl	none
CN(/N=C/c1ncc(C(F)(F)F)cc1Cl)C(=O)c1ccccc1Cl	none
CN(CCc1ccccn1)Cc1ccccn1	none
Cc1ccc(CN2C(=O)C(=O)c3cc(Cl)ccc32)cc1	none
Cc1ccc(S(=O)(=O)Oc2ccc(-c3ccc(OS(=O)(=O)c4ccc(C)cc4)cc3)cc2)cc1	none
CC1CC(=O)N(Cc2ccc(Cl)cc2)C(=O)C1	Dicer inh 4.7
O=S(=O)(NCc1csc(-c2cccs2)n1)c1ccc(Oc2ccccc2)nc1	none
FC(F)(F)c1cc(-c2ccc3c(c2)OCO3)n[nH]1	none
CCN(CCC#N)C(=O)c1c(-c2c(Cl)cccc2Cl)noc1C	none
CC1CCc2c(sc3nc(=S)[nH]c(NCc4ccccc4)c23)C1 (stereo not drawn)	none
O=C1C(=Cc2cccc([N+](=O)[O-])c2)N=C2SCCCN12	none
CCOC(=O)c1c(NC(=O)CC)sc(C)c1C	none
COc1ccc2[nH]c(C)c(CN3CCCC3)c(=O)c2c1	none
Cc1ccc(C)c(COc2ccc(C)nc2[N+](=O)[O-])c1	none
O=C(Nc1ccc(-c2nc3ccccc3o2)c(O)c1)c1ccc([N+](=O)[O-])o1	none
CC(C)(C)NC(=S)Nc1ccccc1C(F)(F)F	none
O=C(c1ccncc1)N(c1ccc2oc(=O)sc2c1)S(=O)(=O)c1cccc2cccnc12	Dicer inh 3.7
COC(=O)c1scc2c(OC)cc(C(F)(F)F)nc12	none
COc1ccc(C2C3=C(CC(c4ccco4)CC3=O)Nc3nc4ccccc4n32)cc1 (stereo not drawn)	Dicer inh 3.1
COC(=O)C1=C(C(=O)OC)SC(=C2C(=S)C(C)(C)Nc3ccc(OC)cc32)S1	none
O=c1c2cnn(-c3ccccc3)c2ncn1/N=C/c1ccc(Cl)cc1	none
CN1CCN(C(=O)CN(c2ccccc2)S(=O)(=O)N(C)C)CC1	none
COC(=O)c1csc2c(C(F)(F)F)cc(N3CCN(C(=O)c4cccs4)CC3)nc12	none
CCc1nnc(NC(=O)CSc2nnnn2-c2ccccc2)s1	none
Cc1nc2c(-c3ccc(Br)cc3)c(C(F)(F)F)nn2c(C)c1-c1ccccc1	none
CCC(=O)N1N=C(c2cccs2)CC1c1cn(-c2ccccc2)nc1-c1cccs1 (stereo not drawn)	none
Cc1nc2scc(-c3ccc(Cl)cc3)n2c(=O)c1Oc1ccc(Cl)cc1	none
CCN(CC)c1ccc2c(c1)OC(N)=C(C#N)C2c1ccc(Cl)cc1 (stereo not drawn)	none
CSc1sc(NC(=O)Nc2ccc(Cl)cc2)cc1S(=O)(=O)C(C)C	Dicer inh 3.9
CCCCN(CCCC)C(=O)c1sc2nc(N3CCOCC3)c3c(c2c1N)CC(C)(C)OC3	none
COc1cc(-c2nc3ccc(OC(C)=O)cc3c(=O)o2)ccc1OC(C)=O	none
N#C/C(=C\N)S(=O)(=O)c1ccc(Cl)cc1	none
Cc1ccc(-n2cccc2)c([N+](=O)[O-])c1	none
CCOC(=O)NC(=S)Nc1ccc(C(C)(C)C)cc1	Dicer inh 5.1
Cn1c(=O)[nH]c(=O)c2c1nc(NCCCO)n2CCCc1ccccc1	Dicer inh 3.4
Fc1ccccc1NC(=S)N/N=C/c1cccc2ccccc12	Dicer inh 3.4
CCOc1cc(C2C(C(=O)c3cc4ccccc4o3)=C(O)C(=O)N2CCN(C)C)ccc1O (stereo not drawn)	none
CCOc1cc(C2C(C#N)=C(N)Oc3n[nH]c(C(C)(C)C)c32)ccc1O (stereo not drawn)	none
Cc1cc(Cl)cc2c1C(=O)/C(=C\c1ccccc1O)S2	Dicer inh 5
C/C(=C(/C#N)C(=O)Nc1ccc(F)cc1F)N(C)C	none
O=C(NCc1ccc(S(=O)(=O)Nc2ccccc2Cl)s1)c1ccccc1	none
Cc1ccc2oc(=O)n(CCC(=O)O)c2c1	none
C/C(=N\Nc1ncc(C(F)(F)F)cc1Cl)c1ccc(Oc2c(Cl)cncc2Cl)cc1	none
COc1nc(NCC(C)C)nc(Oc2ccc(=O)[nH]n2)n1	none
CCOC(=O)C1=NN(c2ccc(C)cc2)C2C(=O)N(c3ccc(Br)cc3)C(=O)C12 (stereo not drawn)	none
COCCOC(=O)c1c(C)oc2cc(Br)c(OCc3cccc(OC)c3)cc12	none
CSc1ccc(C2Nc3ccc(C)cc3-c3cc(C)nn32)cc1 (stereo not drawn)	none
Cc1ccc(Cl)c(NC2=CC(=O)CC(C)(C)C2)c1	none
O=C(O)CCCN1Cc2ccccc2C1	none
CCCOC(=O)COc1ccc2c(=O)c(-c3ccc(OC)c(OC)c3)c(C(F)(F)F)oc2c1	none
O=C(Nc1ccccc1)Nc1cc(-c2ccccc2)[nH]n1	none

Source: PubChem
